# Results reported in paper PMC4336329 (PLoS ONE, 2015).
# The campaign covered roughly 310,000 compounds. About 14,000 (4.5%) showed an effect of 50% or more. Effects have a minus sign here. This excerpt belongs to a sample that is enriched for strong results.
# Target: human ether-à-go-go-related gene (hERG) potassium channel (human, UniProt Q12809)
# Test: primary screen, population patch clamp on CHO cells stably expressing hERG; higher = less effect of the substance
# 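Further: peak tail current of the secondary pulse compared with the same well before compound.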
# Sequence of human ether-à-go-go-related gene (hERG) potassium channel (Q12809 whole entry, looked up): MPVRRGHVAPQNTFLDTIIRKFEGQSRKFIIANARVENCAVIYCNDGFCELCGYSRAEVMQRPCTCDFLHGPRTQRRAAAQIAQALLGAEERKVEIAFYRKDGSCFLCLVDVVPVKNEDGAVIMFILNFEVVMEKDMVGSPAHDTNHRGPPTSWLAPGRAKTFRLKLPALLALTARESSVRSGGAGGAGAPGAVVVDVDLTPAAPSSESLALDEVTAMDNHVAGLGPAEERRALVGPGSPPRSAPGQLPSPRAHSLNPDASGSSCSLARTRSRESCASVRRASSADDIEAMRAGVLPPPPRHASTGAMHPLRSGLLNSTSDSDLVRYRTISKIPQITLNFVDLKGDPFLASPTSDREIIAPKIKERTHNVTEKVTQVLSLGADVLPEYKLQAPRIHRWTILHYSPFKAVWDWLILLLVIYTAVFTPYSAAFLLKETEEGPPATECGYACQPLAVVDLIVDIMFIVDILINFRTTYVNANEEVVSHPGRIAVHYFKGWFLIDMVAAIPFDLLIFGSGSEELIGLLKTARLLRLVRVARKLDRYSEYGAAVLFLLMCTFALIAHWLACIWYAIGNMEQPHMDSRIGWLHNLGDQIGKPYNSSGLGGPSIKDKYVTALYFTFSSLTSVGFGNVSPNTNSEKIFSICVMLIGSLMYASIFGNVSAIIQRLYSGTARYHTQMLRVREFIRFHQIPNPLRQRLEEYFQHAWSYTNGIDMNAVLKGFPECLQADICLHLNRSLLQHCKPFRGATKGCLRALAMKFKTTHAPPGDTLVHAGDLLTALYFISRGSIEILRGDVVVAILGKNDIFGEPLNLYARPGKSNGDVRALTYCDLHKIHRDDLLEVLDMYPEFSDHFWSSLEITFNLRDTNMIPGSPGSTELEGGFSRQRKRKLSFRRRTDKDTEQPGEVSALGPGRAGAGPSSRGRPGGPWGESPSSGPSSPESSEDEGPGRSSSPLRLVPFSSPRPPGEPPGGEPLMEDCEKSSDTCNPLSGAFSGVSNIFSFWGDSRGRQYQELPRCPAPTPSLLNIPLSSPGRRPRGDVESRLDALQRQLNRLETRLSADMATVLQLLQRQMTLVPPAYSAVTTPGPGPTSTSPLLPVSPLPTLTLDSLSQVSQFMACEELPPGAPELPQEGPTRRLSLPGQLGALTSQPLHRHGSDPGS
row,SMILES,"hERG current change (%, negative = inhibition) at 10uM"
1,CN(C)/C=C/C(=C\C(=O)C(F)(F)F)Nc1ccc(C(F)(F)F)cc1,2.83%
2,Cn1c(=O)n(C)c2cc([N+](=O)[O-])c(N3CCN(C(=O)c4ccc(F)cc4)CC3)cc21,-44%
3,O=C(O)CN1C(=O)/C(=C2\SC(=S)N(C(Cc3ccccc3)C(=O)O)C2=O)c2ccccc21 (stereo not shown),2.15%
4,COC(=O)c1cc(C)sc1NC(=O)CN1CCN(C(=O)c2ccco2)CC1,-30%
5,Cc1ccc2nc(-c3ccc(-c4ccccn4)s3)cn2c1,-1.76%
6,OCC1(CCOc2ccccc2)CCN(Cc2cccn2-c2ncccn2)CC1,-82.2%
7,Cc1cccc(CN2CCc3c([nH]c4ccccc34)C2)c1,-33.4%
8,O=C(NCCc1c[nH]c2ccccc12)C1CCN(S(=O)(=O)c2ccccc2)CC1,-17.1%
9,Fc1cccc(Cl)c1-c1nnc2ccc3ccccc3n12,10.3%
10,O=C(CCc1nnc2ccc(NCc3ccccc3Cl)nn12)NC1CCCCC1,-7.98%
11,COc1ccc(C(=O)c2ccsc2N)cc1,3.5%
12,CCN(CCCNC(=O)C1CCC(=O)N1Cc1ccc(C)cc1)c1cccc(C)c1 (stereo not shown),-24.9%
13,O=C(NCCCN1CCOCC1)c1cc(S(=O)(=O)N2CCN(c3ccccc3)CC2)ccc1Cl,-76.6%
14,O=C(COC(=O)c1ccc(Br)o1)Nc1ccc(Br)cc1,19%
15,COC(=O)c1cc2c(s1)-c1ccccc1OC2,0.157%
16,Cl.OC(COCc1ccc2c(c1)OCO2)CN1CCCCC1 (stereo not shown),-2.96%
17,Cc1ccccc1C(=O)c1cccn1CC(=O)NCCCN1CCc2ccccc2C1,-78.6%
18,O=C(NCCN1CCCC1)C1CCN(S(=O)(=O)N2CCC3(CC2)OCCO3)CC1,20.5%
19,COc1ccccc1CCNC(=O)c1c(C)nn(CC(C)C)c1Cl,-4.9%
20,Cc1ccc(C(=O)N2CCN(c3ncccn3)CC2)c(C)c1,12.1%
21,COc1ccc(NC(=O)CSC2=C(C#N)C(c3ccco3)C3=C(CCCC3=O)N2)c(OC)c1 (stereo not shown),-33.2%
22,CCn1c(=O)cc(OCC(=O)NCCC(C)C)c2ccccc21,0.0582%
23,CCOC(=O)c1cnc2c(cnn2C)c1NCc1ccc(OC)cc1,16%
24,Cc1nn(S(=O)(=O)c2ccccc2)c(C)c1Sc1ccc([N+](=O)[O-])cc1,-6.26%
25,CCc1cc(C(=O)OC)c(NC(=O)CN2CCN(C(=O)C3CCCO3)CC2)s1 (stereo not shown),-47.2%
